Screening results deposited in PubChem by National Center for Advancing Translational Sciences (NCATS).
Hits are enriched below; roughly 2.4% of the tested compounds scored in any of these assays.
POLB inh: qHTS Assay for Inhibitors of DNA Polymerase Beta; P06746; Potency, µM (doses to about 114 µM), hits mostly inhibitors; 340,000 compounds, 1.3% hits; Pol beta primer extension/strand displacement, fluorescence kinetic
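Pol beta (10 nM) and compounds were preincubated 15 min at room temperature, then 50 nM substrate (final) started primer extension/strand displacement. Reads were taken at 0 and 10 min; concentration-response data were fitted to a four-parameter Hill equation.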
Pol iota inh: qHTS for Inhibitors of Polymerase Iota. 390,000 compounds, 1% hits. Potency, µM (highest dose often 115 µM), most hits filed as inhibitors. AID 588590, 2011. Pol iota fluorescent replication assay, 10 min
Target sequence (Q9UNA4 whole entry, looked up): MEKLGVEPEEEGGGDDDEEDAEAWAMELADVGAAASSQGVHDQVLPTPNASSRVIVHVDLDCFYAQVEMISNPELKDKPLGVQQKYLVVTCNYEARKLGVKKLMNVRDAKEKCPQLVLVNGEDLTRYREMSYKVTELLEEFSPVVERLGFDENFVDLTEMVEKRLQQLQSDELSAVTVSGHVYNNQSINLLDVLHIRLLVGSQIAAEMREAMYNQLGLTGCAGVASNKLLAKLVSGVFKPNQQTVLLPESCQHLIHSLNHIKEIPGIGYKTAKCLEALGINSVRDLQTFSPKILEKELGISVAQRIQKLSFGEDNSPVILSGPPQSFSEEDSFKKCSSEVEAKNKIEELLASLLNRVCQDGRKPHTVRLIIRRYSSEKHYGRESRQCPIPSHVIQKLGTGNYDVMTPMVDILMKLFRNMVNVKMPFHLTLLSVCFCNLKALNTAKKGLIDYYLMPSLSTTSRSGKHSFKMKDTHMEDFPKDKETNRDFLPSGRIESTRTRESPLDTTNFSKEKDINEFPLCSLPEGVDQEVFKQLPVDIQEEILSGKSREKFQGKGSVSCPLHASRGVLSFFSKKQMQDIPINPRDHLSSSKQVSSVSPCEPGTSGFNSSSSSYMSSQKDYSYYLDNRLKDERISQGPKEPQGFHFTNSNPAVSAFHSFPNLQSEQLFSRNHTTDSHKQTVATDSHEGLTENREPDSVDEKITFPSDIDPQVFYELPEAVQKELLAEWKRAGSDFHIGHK
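Fluorescent replication assay read twice, at 0 min and 10 min after adding 50 nM (final) substrate. Enzyme (10 nM) and compounds were first incubated 15 min at room temperature; enzyme-free buffer wells were negative controls.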
Pol kappa inh-1: qHTS for Inhibitors of Polymerase Kappa. purified Pol kappa, fluorescent DNA synthesis assay, 10 min. Potency, µM (doses to about 107 µM), most hits filed as inhibitors. 400,000 compounds, 0.53% hits. AID 588579, 2011
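Kinetic fluorescence screen: compound preincubated 15 min RT with 10 nM enzyme; 50 nM substrate (final) initiates; reads at 0/10 min.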
WRN helicase inh-1: qHTS for Inhibitors of WRN Helicase; WRN helicase unwinding, fluorescent forked duplex, kinetic; Potency, µM (doses to about 114 µM), most hits filed as inhibitors; 360,000 compounds, 0.46% hits; AID 651768, 2012; further: nearly all actives have a fitted effect of over 55% in size
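Enzyme (20 nM final) and test compound sit together 15 min at room temperature before substrate addition. Substrate is a single-forked duplex oligonucleotide (100 nM) labelled with fluorophore and quencher, with 2 mM ATP; helicase unwinding raises red fluorescence, read kinetically.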
Pol eta inh-1: qHTS for Inhibitors of Polymerase Eta; Potency, µM (titrated, usually from 114 µM), usual class: inhibitors; 390,000 compounds, 1.2% hits; recombinant Pol eta, fluorescent DNA replication assay
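Pol eta (10 nM) was preincubated with compounds for 15 min at room temperature, after which fluorescent replication substrate (50 nM final) was added to start the reaction. Fluorescence was read kinetically at 0 and 10 min.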
FEN1 inh-1: qHTS Assay for the Inhibitors of Human Flap endonuclease 1 (FEN1); P39748; Recombinant FEN1 flap cleavage, fluorescence, 15 min; Potency, µM (series often up to 114 µM), most hits filed as inhibitors; 390,000 compounds, 0.35% hits; AID 588795, 2011; further: nearly all actives have a fitted effect of over 65% in size
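Quantitative HTS format: each compound was titrated, incubated with 10 nM nuclease for 15 min at room temperature, then challenged with flap substrate at 50 nM final. Signal change over 15 min gave concentration–effect curves.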
Pol iota confirm: qHTS for Inhibitors of Polymerase Iota: Confirmatory Assay for Cherry-picked Compounds | shares compounds with Pol kappa inh-1 | Pol iota primer extension, TAMRA/BHQ fluorescence | Potency, µM, usual class: inhibitors | 1,500 compounds, 77% hits | AID 720496, 2013
Pol kappa inh-2: qHTS for Inhibitors of Polymerase Kappa: Confirmatory Assay for Cherry-picked Compounds; AID 720501, 2013; Potency, µM, usual class: inhibitors; shares compounds with Pol eta inh-1; 920 compounds, 76% hits; purified Pol-kappa, fluorescent strand-displacement substrate
Pol eta inh-2: qHTS for Inhibitors of Polymerase Eta: Confirmatory Assay for Cherry-picked Compounds; shares compounds with Pol eta inh-1; Pol eta primer extension, TAMRA/BHQ fluorescence, 10 min; Potency, µM, most hits filed as inhibitors; 2,600 compounds, 64% hits
FEN1 inh-2: qHTS Assay for the Inhibitors of FEN1: Confirmatory Assay for Cherry-picked Compounds. shares compounds with FEN1 inh-1. FEN1 flap cleavage, TAMRA/BHQ2 fluorogenic DNA substrate. Potency, µM, hits mostly inhibitors. 880 compounds, 79% hits; further: nearly all actives have a fitted effect of over 60% in size
WRN helicase inh-2: qHTS for Inhibitors of WRN Helicase: Confirmatory Assay for Cherry-picked Compounds; shares compounds with WRN helicase inh-1; WRN helicase DNA unwinding, fluorescence kinetic; Potency, µM (top dose mostly 57.1 µM), usual class: inhibitors; 610 compounds, 63% hits; further: nearly all actives have a fitted effect of over 65% in size
TO DNA binding: qHTS for Inhibitors of WRN Helicase: Thiazole Orange DNA Binding Counterscreen; 610 compounds, 10% hits; Potency, µM (titrated, usually from 57.1 µM), hits mostly inhibitors; AID 720499, 2013; thiazole orange DNA binding displacement, fluorescence; shares compounds with WRN helicase inh-1;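 further: drop in dye fluorescence marks compound binding to DNA; nearly all actives have a fitted effect of over 60% in size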
BLM counter: qHTS for Inhibitors of WRN Helicase: BLM Helicase Counterscreen for WRN Inhibitors | Potency, µM (top dose mostly 57.1 µM), actives largely listed as inhibitors | AID 720503, 2013 | 610 compounds, 60% hits | Recombinant BLM helicase DNA unwinding, red fluorescence | shares compounds with WRN helicase inh-1; further: nearly all actives have a fitted effect of over 60% in size
Hits are given with their value. The call rests on the fitted dose curve; in most records, active means well fitted curve in the direction sought with a large enough effect; inconclusive means small, poorly fitted or top-dose-only effect, or another doubt; inactive means no such curve, though single readings can be large; an effect the other way counts as inactive or inconclusive.

How did COc1ccc(S(=O)(=O)Nc2cc(Sc3ncn[nH]3)c(O)c3ccccc23)cc1 do in these assays?
POLB inh: 22.4µM; Pol iota inh: 5.01µM; Pol kappa inh-1: inconclusive; WRN helicase inh-1: 9.47µM; FEN1 inh-1: 6.31µM; Pol iota confirm: 42.3; Pol eta inh-2: inconclusive; FEN1 inh-2: inconclusive; WRN helicase inh-2: 24.1µM; TO DNA binding: inactive; BLM counter: inconclusive

How did O=C1C=C(NCCc2cc(Br)c(O)c(Br)c2)C(=O)c2ncccc21 do in these assays?
Pol iota inh: 3.16µM; Pol kappa inh-1: 28.2µM; WRN helicase inh-1: 25.1µM; Pol eta inh-1: 3.55µM; FEN1 inh-1: 44.7µM; Pol iota confirm: 16.8; Pol kappa inh-2: 23.8; Pol eta inh-2: 26.9; FEN1 inh-2: 60.1; WRN helicase inh-2: 21.5µM; TO DNA binding: inconclusive; BLM counter: 19.2µM

How did O=C(COc1ccc2ccc(=O)oc2c1)NC1CCCCC1 do in these assays?
Pol iota inh: inactive; Pol kappa inh-1: inactive; WRN helicase inh-1: inactive; Pol eta inh-1: inactive; FEN1 inh-1: inactive

Results for O=C(O)c1ccccc1NS(=O)(=O)c1ccc(NN=Cc2ccccc2F)c([N+](=O)[O-])c1 ?
Pol iota inh: 56.2µM; Pol kappa inh-1: inconclusive; WRN helicase inh-1: 79.4µM; Pol eta inh-1: 28.2µM; FEN1 inh-1: inconclusive; Pol iota confirm: inconclusive; Pol eta inh-2: 60.1; FEN1 inh-2: 75.7; WRN helicase inh-2: 24.1µM; TO DNA binding: inconclusive; BLM counter: 21.5µM

What do the screens show for `COc1ccc(OC)c(S(=O)(=O)NCC(c2ccco2)S(=O)(=O)c2ccccc2)c1` (centres undefined)?
POLB inh: inactive; Pol iota inh: inactive; Pol kappa inh-1: inactive; WRN helicase inh-1: inactive; Pol eta inh-1: inactive; FEN1 inh-1: inactive

Results for CCCn1c(N)c(N(CCOC)C(=O)c2cc3ccccc3cc2OC)c(=O)[nH]c1=O ?
Pol iota inh: inactive; Pol kappa inh-1: inactive; WRN helicase inh-1: inactive; Pol eta inh-1: inactive; FEN1 inh-1: inactive
